# Test results from ChEMBL document CHEMBL3988442, “University of Dundee, Small-Polar-MMV Screening Library” (2021).
# Among all 48,000 compounds or so, about 13,000 (27%) showed an effect of 50% or more. The list shows a part of the results.
# System: Wolbachia pipientis
# Assay: Anti-Wolbachia Cell-Based Screen
# Type: functional
# Parameters: scale not given: in the data most compounds retested in dose-response had high values
# Details: 5 µM
row,Compound,Percent Effect [%]
1,Cc1occc1C(=O)N1CC(C(=O)N2CCOCC2)C2(CCOCC2)C1 (stereo unspecified),-11.45
2,Fc1ccc(CNC2CCN(CCc3ccncc3)CC2)cc1F,-3.888
3,COc1ccc2c(c1)CCCN(CC(=O)NCC1CCCO1)C2 (stereo unspecified),92.35
4,CC(C)c1ncncc1C(=O)NCCN1CCCS1(=O)=O,-1.199
5,Cc1cccc(C(C)CNC(=O)N2CCOCC3(CCOCC3)C2)c1 (stereo unspecified),-15.26
6,Cc1noc([C@@H]2CC[C@@H]3[C@@H](CCN3S(=O)(=O)C3CC3)O2)n1,-8.52
7,Cc1ccccc1CCNC(=O)N1CCCC(c2nncn2C)C1 (stereo unspecified),7.468
8,O=C(c1cccnc1N1CCN(Cc2ccoc2)CC1)N1CCCCC1,11.57
9,Cc1cc(C(C)NC(=O)CCn2nnc3ccccc3c2=O)c(C)o1 (stereo unspecified),5.131
10,CCCOCC(=O)NS(=O)(=O)c1ccc2c(c1)OCCCO2,-2.018
11,O=C1C[C@@H]2CCN(Cc3ccccc3)C[C@@H]2CCN1C1CCCCC1,-3.832
12,Cc1ccc(C(=O)Nc2nnc(C3CC3)s2)c(-n2cnnn2)c1C,95.77
13,CC(=O)NCCOc1c(C)cccc1C,-5.514
14,CCN1CC(C(=O)NC(C)(C)C)CC1=O (stereo unspecified),-9.629
15,CN(C)c1nccnc1C1CCN(c2cnccn2)CC1,116.7
16,Cc1cnc(C(=O)N2CCc3ncnc(-c4cnn(C)c4)c3CC2)cn1,103.6
17,CC(C)(C)c1ccc(C2(C(=O)NCCS(N)(=O)=O)CC2)cc1,-15.99
18,CC(C)c1noc(CS(=O)(=O)Cc2nc(C(C)C)no2)n1,-3.73
19,CCCNC(=O)c1cnc(N(C)C)nc1COC,7.705
20,Cc1csc(NC(=O)NCCCN2CCC(C(N)=O)CC2)n1,96.37
21,O=C(NC1CC1)c1cn(C2CCN(c3cc(C4CC4)ncn3)CC2)nn1,-15.81
22,CS(=O)(=O)CCCSCc1cc(F)cc(Br)c1,-17.62
23,CC(=O)N1CCCN(C(=O)c2cnn(-c3ccccc3Cl)c2)CC1,140
24,CCc1ccc(CN2CCC3(CC2)CNC(=O)CO3)o1.O=C(O)C(F)(F)F,-11.34
25,O=S1(=O)NC2(CCCN(Cc3ccc(F)cc3)C2)COc2ccccc21 (stereo unspecified),98.49
26,O=C(CO)N1CCCn2nnc(Cn3cccn3)c2C1,-5.05

row,Compound,Percent Effect [%]
1,CCn1ccnc1CN(C)c1cc(C2CC2)ncn1,1.234
2,O=C(CN1CCS(=O)(=O)CC1)Nc1ccc(N2CCCC2)nc1,0.8889
3,CCn1cnnc1CNC(=O)N(C)Cc1ccc2c(c1)OCCO2,2.42
4,COc1cccc(-c2noc(CN3CCOCC3C)n2)c1 (stereo unspecified),120.5
5,Cc1ncccc1Oc1nccnc1C1CCN(C(C)C)CC1,-4.012
6,Cc1ccc(Sc2ccc(N3CCCC(C(=O)O)C3)nn2)cc1 (stereo unspecified),-25.21
7,Cc1n[nH]c(C)c1NC(=O)c1cccc(OCC(F)(F)F)n1,9.795
8,O=C(c1cn(Cc2ccc(Cl)cc2)nn1)N1CCCO1,-12.44
9,Cn1cccc1C(=O)NCc1cn2c(n1)CN(Cc1cccnc1)CC2.O=C(O)C(F)(F)F.O=C(O)C(F)(F)F,-5.868
10,CS(=O)(=O)c1ccc(OCCNCc2cccc(O)c2)cc1,-6.003
11,CCN(C)C(=O)c1ccc2c(c1)C(c1nc[nH]n1)CN2S(C)(=O)=O (stereo unspecified),-2.777
12,Cc1ccccc1OCCC(=O)OC(C)C(=O)Nc1sccc1C(N)=O (stereo unspecified),15.81
13,C=Cc1cccc(CN2CCCn3nc(CNS(C)(=O)=O)cc3C2)c1,10.79
14,CC(=O)N(CCC(=O)NC1(C#N)CCC1)Cc1ccccc1,-20.67
15,COc1ccc(S(=O)(=O)N2CCC(S(C)(=O)=O)CC2)cc1C,-19.61
16,CC(C)n1ccnc1C1CCCN(c2ncccc2C(N)=O)C1 (stereo unspecified),2.955
17,Cn1cc(CN2CCc3onc(C(=O)Nc4cccnc4)c3C2)cn1,104.3
18,CCc1nc(CN2CCCC(NCc3nc(C)c(C)o3)C2)no1 (stereo unspecified),135.7
19,CCc1ccc(CNc2cc(N3CCCC3CO)ncn2)s1 (stereo unspecified),110.8
20,CCc1cnc(C)nc1NCCN1CCC(O)CC1,8.36
21,Cn1ncc2c1C(COCC1CC1)CN(Cc1cccnc1)C2 (stereo unspecified),-4.691
22,CN(CCC(F)(F)F)Cc1nc2ccccc2c(=O)[nH]1,-3.599
23,CC(C)[C@@H]1CN(Cc2ccccn2)C[C@H]1NS(=O)(=O)N(C)C,-0.7917
24,Cc1cc(Cl)c(C)c(S(=O)(=O)N2CCN(Cc3ccncc3)CC2)c1Cl,94.36
25,Cc1occc1C(=O)Nc1cccc(C(=O)OCC2CCCN2)c1.Cl (stereo unspecified),-3.308
26,CC(=O)N1CCCC1c1nc(N(C)C)ncc1-c1ccccc1 (stereo unspecified),120.4

row,Compound,Percent Effect [%]
1,COc1cn(-c2ccccc2)nc1C(=O)NCCCN1CCCC(C)C1 (stereo unspecified),0.4079
2,COCC(NC(=O)NCc1ccc(C)c(F)c1)c1ccco1 (stereo unspecified),5.842
3,CC(C(=O)N1CCCN(c2ncccc2C#N)CC1)n1cccn1 (stereo unspecified),0.5745
4,CCS(=O)(=O)N1CCC2(CC1)CN(C(=O)N(C)C)Cc1ccccc12,-41.7
5,COc1cccc(S(=O)(=O)CCN2CCCCC2)c1,0.4821
6,CC(C)(C)OC(=O)N1CC(CC(=O)NCc2ccnc(C3CC3)c2)C1,-29.57
7,CN(C1CCN(c2ccccn2)CC1)S(=O)(=O)N1CCOCC1,4.035
8,Cc1nc(-c2cccc(N3CCC(NC4CCSC4)CC3)c2)cs1 (stereo unspecified),-11.84
9,Cc1cnn(CC2CCCCN2Cc2noc(C3CC3)n2)c1 (stereo unspecified),11.5
10,Cc1occc1C(=O)NCCOc1ccc(C(F)(F)F)cn1,-9.163
11,CCc1nc(C(=O)N2CCN(C(=O)CCc3ccccc3)CC2)c[nH]1,-3.201
12,CC(COCC(F)(F)F)NC(=O)c1ccc(-c2ccco2)[nH]c1=O (stereo unspecified),-22
13,N#CC1COCCN1C(=O)c1ccc2cc[nH]c2c1 (stereo unspecified),87.5
14,CC(C)n1ccnc1C1CCN(Cc2ccc(Cl)c(F)c2)CC1,-2.763
15,CCc1nnsc1C(=O)N(C)Cc1ccc(Br)o1,14.42
16,CC(C(=O)Nc1ncccn1)N1CCC(n2ccnc2)CC1 (stereo unspecified),-2.043
17,COc1ccc(-n2ccc(C(=O)NCCN3CCCCC3)n2)cc1,102.6
18,COCCCNc1ncc(-c2cccc(F)c2)c(-c2nccn2C)n1,116.3
19,CN(Cc1cnn(C)c1)C(=O)NC1CCC(O)CC1 (stereo unspecified),16.63
20,N#CCCn1cnc2c(Br)cc(Br)cc2c1=O,26.83
21,CCSc1cc(C(=O)NCc2ccccc2O)ccn1,-4.116
22,Cn1ncc2c1C(COCC1CC1)CN(S(=O)(=O)C1CC1)C2 (stereo unspecified),-3.815
23,CC(O)CN1CCC(CNCc2ccccc2Br)CC1 (stereo unspecified),-8.503
24,O=C(CCn1ccc2cc(Br)ccc21)/N=c1\[nH]nc(C2CCCO2)s1 (stereo unspecified),98.02
25,Cc1nc(O)cc(CCNC(=O)CN2CCCCCC2)n1,-0.8715
26,CCC1CN(CC(=O)Nc2cc(C)nn2C)CCO1 (stereo unspecified),11.37

row,Compound,Percent Effect [%]
1,COC(=O)c1cccc(CNC(=O)CC(F)(F)F)c1,-8.665
2,CNc1cccc(CC2COCCN(C(=O)c3cccnc3)C2)n1 (stereo unspecified),118.9
3,Cc1cc(=O)n2nc(Oc3ccc(Cl)c(C)c3)sc2n1,81.92
4,CC(C)N1CCC(c2ccnc3c(C(=O)N4CCCC4)ncn23)CC1,-18.47
5,CN1CCN(CC(=O)NCc2ccco2)Cc2ccccc21,-30.17
6,CC(C)(C)OC(=O)N1CCN(C(=O)c2cnn3c2OCCC3)CC1,119.8
7,Cc1ccc(Oc2ncccc2CNC2CCSCC2)cn1,-8.046
8,COCC(=O)N1CCN(C(C)c2ncc(-c3ccccc3)o2)CC1 (stereo unspecified),108.5
9,CC(C)c1nc(C2CCCN(C(=O)CCCn3cncn3)C2)no1 (stereo unspecified),2.854
10,CN(C1CCN(c2ccccn2)CC1)S(=O)(=O)c1cccs1,-12.42
11,CN(C)CC1(O)CCCN(Cc2cnc(-c3ccco3)nc2)CC1 (stereo unspecified),2.959
12,COCCC(=O)N1C[C@H]2CCC[C@@]2(COC)C1,114
13,CC(C)(C)c1n[nH]cc1CNCC1CCN(CC(F)(F)F)C1.Cl (stereo unspecified),-2.373
14,COCCN1CCc2cc(C(=O)NCC3CC3)c(NC(C)C)nc2CC1.O=C(O)C(F)(F)F.O=C(O)C(F)(F)F,-15.94
15,CCCN1CCCn2c(nc(CNC(=O)c3ccsc3)cc2=O)C1.O=C(O)C(F)(F)F,-11.31
16,COc1ccc2c(c1)OC1(CCN(Cc3ccccc3C)CC1)CC2=O,114.8
17,Cc1cccc2[nH]c(C3CCN(C(=O)c4c[nH]c(=O)[nH]c4=O)CC3)nc12,-6.416
18,COc1ccc2c(c1)CN(Cc1ccco1)C(=O)CCN2,81.17
19,O=C(C1CCCO1)N1CCc2nnc(Cn3cccc3)n2CC1 (stereo unspecified),-14.83
20,Cc1nnc(N2C[C@@H]3CCCO[C@@H]3[C@H](N3CCCC3=O)C2)s1.O=C(O)C(F)(F)F,-2.907
21,O=C(O)C(F)(F)F.O=S(=O)(C1CC1)N1CCC2(CCCN(c3ncccn3)C2)C1 (stereo unspecified),97.03
22,Cc1cnn(CC2CCCN2C(=O)CCc2ccsc2)c1 (stereo unspecified),-5.285
23,Cn1cc(C(=O)Nc2ccc3c(c2)N(C(=O)c2ccco2)CC3)nn1,115.2
